Source: PubChem (National Center for Advancing Translational Sciences (NCATS))
HPGD inh = inhibitors of human 15-hydroxyprostaglandin dehydrogenase (HPGD); P15428; purified HPGD, NADH fluorescence kinetic, PGE2 substrate; Potency, µM, inactives show at the top dose activity change, negative = inhibition, actives largely listed as inhibitors; 150,000 compounds, 4.3% hits; AID 894
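20 nM HPGD preincubated 15 min at room temperature with compound in 50 mM Tris-HCl pH 8, 0.01% Tween 20. Started with 1 mM NAD+ and 30 uM prostaglandin E2; NADH fluorescence (360/450 nm) read 5 times over 30-s intervals, last minus first.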
KDM4E inh = inhibitors of human JMJD2E histone demethylase. AID 2147. Potency, µM (highest dose often 57.1 µM), for inactives: top-dose activity change, negative = inhibition, most hits filed as inhibitors. JMJD2E catalytic domain, FDH-coupled NADH fluorescence (FDH is formaldehyde dehydrogenase). 230,000 compounds, 1.6% hits. B2RXH2;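 also: 0% = wells with enzyme and -100% = buffer wells without enzyme; nearly all actives have a fitted effect of over 50% in size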
ALDH1A1 inh = inhibitors of human aldehyde dehydrogenase 1A1 | P00352 | Purified ALDH1A1, NADH fluorescence, propionaldehyde substrate | Potency, µM (doses to about 75.3 µM), for inactives: top-dose activity, negative = inhibition, usual class: inhibitors | 220,000 compounds, 7.3% hits | AID 1030;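 also: plate controls were no enzyme wells and a reference inhibitor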
Target sequence (P00352 whole entry, looked up): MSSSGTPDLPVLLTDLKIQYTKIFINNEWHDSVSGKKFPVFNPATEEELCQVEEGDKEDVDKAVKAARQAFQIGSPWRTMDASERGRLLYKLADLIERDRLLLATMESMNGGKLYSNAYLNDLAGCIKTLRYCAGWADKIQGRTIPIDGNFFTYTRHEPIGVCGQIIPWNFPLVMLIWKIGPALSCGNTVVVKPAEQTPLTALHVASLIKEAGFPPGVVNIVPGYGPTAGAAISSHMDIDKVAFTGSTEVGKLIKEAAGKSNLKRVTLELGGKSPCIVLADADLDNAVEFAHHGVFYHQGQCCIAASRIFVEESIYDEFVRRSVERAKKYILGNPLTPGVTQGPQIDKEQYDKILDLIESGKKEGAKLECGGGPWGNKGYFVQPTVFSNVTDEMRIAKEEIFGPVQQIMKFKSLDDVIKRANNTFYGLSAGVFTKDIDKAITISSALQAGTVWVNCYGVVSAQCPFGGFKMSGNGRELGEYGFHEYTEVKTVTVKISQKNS
Tau fluor cs = counter-screen for tau fibril formation inhibitors; AID 1463; 280,000 compounds, 0.93% hits; Potency, µM (series often up to 57.7 µM), for inactives: at the top dose activity change, negative = decrease; tau K18 P301L Alexa594 fluorescence, heparin fibrillization; active = well fitted curve in the direction sought with a large enough effect; inconclusive = small, poorly fitted or top-dose-only effect, or another doubt; inactive = no such curve, though single readings can be large; an effect the other way counts as inactive or inconclusive; also: nearly all actives have a fitted effect of over 55% in size
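Human K18 P301L tau (15 uM unlabeled plus 0.24 uM Alexa 594-labeled, final) in 100 mM sodium acetate pH 7 was mixed with compound and 20 uM heparin and incubated 6 hr at 37 C.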
Tau FP inhib = tau fibrillization inhibition (FP) | K18 P301L tau heparin fibrillization, Alexa594 FP, 6 h | Potency, µM (series often up to 57.7 µM), inactives show top-dose activity, negative = inhibition, usual class: inhibitors | 280,000 compounds, 0.39% hits | AID 1468; active = well fitted curve in the direction sought with a large enough effect; inconclusive = small, poorly fitted or top-dose-only effect, or another doubt; inactive = no such curve, though single readings can be large; an effect the other way counts as inactive or inconclusive; also: nearly all actives have a fitted effect of over 55% in size
Target sequence (P10636 561-689 P618L limits assumed): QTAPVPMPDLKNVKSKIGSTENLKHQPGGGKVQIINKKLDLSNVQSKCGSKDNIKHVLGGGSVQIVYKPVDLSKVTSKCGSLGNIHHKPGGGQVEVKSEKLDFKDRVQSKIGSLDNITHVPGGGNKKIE
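Human tau K18 […] P301L fragment, 15 uM unlabeled plus 0.24 uM Alexa 594-labeled tau (final), with compound and 20 uM heparin in 100 mM sodium acetate pH 7; 6 hr at 37 C, then Alexa 594 FP read.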
Tau ThT inhib = blocks human tau fibril formation measured by thioflavin T; P10636; recombinant tau K18 P301L (four-repeat tau fragment), heparin-induced fibrillization, ThT fluorescence; Potency, µM (series often up to 57.4 µM), for inactives: at the top dose activity, negative = inhibition, actives largely listed as inhibitors; 270,000 compounds, 2.1% hits; AID 1460; active = well fitted curve in the direction sought with a large enough effect; inconclusive = small, poorly fitted or top-dose-only effect, or another doubt; inactive = no such curve, though single readings can be large; an effect the other way counts as inactive or inconclusive; also: nearly all actives have a fitted effect of over 55% in size
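Aggregation was driven by heparin (20 uM final) acting on recombinant tau […] bearing P301L in 100 mM sodium acetate pH 7; fibrils were detected with Thioflavin T.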
Active calls of the source: *; ? = inconclusive; · = no result shown; ! = a repeat was not active; [ ] = another dose, or the depositor's remark. The list is not random: actives were taken first. Their share in the collection is about 9.9%. Unless noted, calls follow the shape of the dose curve; as a rule, active = well fitted inhibition curve with a large enough effect (not every such curve was filed as active); inconclusive = small, poorly fitted or top-dose-only effect, or another doubt; inactive = no such curve, though single readings can be large or run the other way. Unless noted, % is scaled to controls: 0 for no effect and ±100 for the full control effect; potency is read from the fitted curve at half-maximal effect.

SMILES	HPGD inh	KDM4E inh	ALDH1A1 inh	Tau fluor cs	Tau FP inhib	Tau ThT inhib
CC(=O)NS(=O)(=O)c1ccc(NC(=O)COc2ccc(C(=O)c3ccccc3)cc2)cc1	25µM*	2%	10µM*	-20%	-6%	-15%
C#CCN1C(=O)C(O)(CC(=O)/C=C/C=C/c2ccccc2)c2ccccc21 (centres undefined)	·	-2%	6.3µM*	-10%	-6%	-15%
O=C(c1cc2c(ccc3ccccc32)oc1=O)N1CCCC1	?	?	?	0%	?	5%
COc1ccccc1NC(=O)c1cc2ccc(O)cc2o/c1=N\O	-17%	?	-9%	?	5%	7.1µM*
CCOc1ccc(NC(=O)CSc2nnc(-c3ccccc3Cl)n2Cc2ccco2)cc1	·	-10%	14µM*	-19%	15%	?
Cc1nnc(SCC(=O)N2c3ccccc3CC2C)[nH]c1=O (centres undefined)	-26%	-8%	11µM*	0%	1%	-2%
COc1ccccc1-n1c(CNC(=O)c2cccc([N+](=O)[O-])c2C)n[nH]c1=S	·	?	-2%	-15%	-4%	-16%
Oc1ccc(Cc2ccc(Cl)cc2)c(O)c1	·	0%	·	?	9%	-7%
CC(=O)C1C(c2cn(-c3ccccc3)nc2-c2cccs2)NC(=O)NC1(O)C(F)(F)F (centres undefined)	-14%	-2%	22µM*	-9%	-3%	-5%
CN1C(=O)/C(=C\C=C2/CCCN2C)N(C)C1=S	·	-28%	-1%	-14%	?	?
O=C(Nc1cccnc1)/C(N=Nc1cccnc1)=C(\O)c1ccccc1	-26%	1%	1.4µM*	-12%	16%	?
COc1c(O)cc2oc3cc(O)c(CC=C(C)C)c(O)c3c(=O)c2c1CC=C(C)C	28µM*!	1%	-2%	2.8µM*[quencher]	2.8µM*	?
O=C(C[n+]1ccc(C(=O)N/N=C/c2ccc(Br)cc2)cc1)c1ccccc1	-19%	-18%	2%	?	-9%	13µM*
Cc1c(Nc2cc(Cl)c3nonc3c2[N+](=O)[O-])c(=O)n(-c2ccccc2)n1C	·	0%	-1%	10µM*[quencher]	?	4µM*
COc1ccc(OC)c(S(=O)(=O)N2CCC(C(=O)N3CCc4ccccc4C3)CC2)c1	22µM*	1%	?	2%	1%	-3%
CC(=O)Nc1ccc(Cc2ccc3[nH]c(=O)cc(C)c3c2)cc1	?	-8%	-4%[13.5 µM]	-11%	-4%	-6%
COc1ccc(C2=NN(CN3C(=O)C(=O)c4ccccc43)C(c3ccc(C)cc3)C2)cc1 (centres undefined)	-7%	-4%	0.56µM*	-19%	3%	?
CC1CCCCN1C(=O)CSc1nnc(-c2cccnc2)n1C1CCCCC1 (centres undefined)	25µM*	-2%	-1%	5%	6%	4%
CCc1ccc(NC(=O)CSc2ccnc(=O)[nH]2)cc1	·	·	·	-2%	-12%	-6%
O=C1NC(=S)S/C1=C/c1ccc(N2CCOCC2)o1	7.9µM*	-4%	8%	-9%	11%	-3%
Clc1ccc(C2CC(c3ccco3)n3ncnc3N2)cc1Cl (centres undefined)	-3%	5%	32µM*	-19%	-7%	?
Cc1ccc(OCCN2C(=O)c3ccccc3C2=O)c([N+](=O)[O-])c1	-22%	3%	?	-22%	1%	-5%
O=C(CSc1nnnn1-c1ccccc1)c1ccc(O)cc1O	·	-5%	·	?	?	-15%
CCCCn1c(SCC(=O)c2ccc(OC)c(OC)c2)nc2cc(S(N)(=O)=O)ccc21	-12%	-13%	?	-4%	2%	-12%
Cc1cc(C(=O)Nc2sc(C)c(C)c2C#N)no1	-4%	-5%	13µM*	-7%	1%	?
SMILES	HPGD inh	KDM4E inh	ALDH1A1 inh	Tau fluor cs	Tau FP inhib	Tau ThT inhib
COc1ccc(CNC(=O)CNC(=O)c2c(C)nn(C)c2Cl)cc1	·	2%	4%	5%	1%	5%
CCN(CC)CCCNC(=O)c1ccc2nc(CCc3ccccc3)oc2c1	·	·	·	0%	-6%	7%
O=C(O)CCNC(=O)c1ccc(Br)o1	-12%	-4%	3%	8%	0%	6%
CCOc1ccccc1Nc1nc(-c2sc(NC(=O)c3ccco3)nc2C)cs1	-22%	-25%	-4%	?	7%	?
CCC(CO)n1c(SCc2cc(=O)oc3cc(C)ccc23)nc2ccccc2c1=O (centres undefined)	-12%	-8%	4.5µM*	-23%	1%	?
CCCCC(=O)NC(=S)Nc1ccc(S(=O)(=O)N2CCCC2)cc1	-7%	2%	?	-15%	-4%	-5%
CN1CCN(c2nc3c(c(=O)[nH]c(=O)n3C)n2CCCSc2nnnn2-c2ccccc2)CC1	·	-8%	22µM*	3%	-1%	-3%
COCCn1c(CNc2ccc(F)cc2)nnc1SCC(=O)Nc1ccc(OC)cc1OC	-11%	-3%	13µM*	-15%	11%	-16%
COC(=O)c1ccc(NC(=O)CCS(=O)(=O)c2ccc(Br)cc2)cc1	·	1%	-6%	-15%	-6%	-6%
O=C(CNC(=O)c1ccc(Br)o1)OCC(=O)c1cccc([N+](=O)[O-])c1	·	-5%	-8%	-1%	4%	-2%
O=C1CCC(c2ccc(-n3ccnc3)cc2)=NN1	-16%	-2%	5%	-9%	2%	-14%
CC(C)CN(CCCNC(=O)c1cc(=O)[nH]c2ccc(S(=O)(=O)N3CCCCCC3)cc12)CC(C)C	·	·	·	-11%	0%	-9%
Cc1ccc(C)c(C(C)NC(=O)c2ccc(Br)o2)c1 (centres undefined)	·	-11%	4µM*	0%	1%	3%
Cn1c(=O)c2[nH]c(N=NNc3ccccc3F)nc2n(C)c1=O	·	?	·	?	?	14µM*
COc1ccc(N=C2SC(CC(=O)Nc3ccccc3F)C(=O)N2Cc2ccco2)cc1 (centres undefined)	-8%	9%	2.5µM*	-30%	-7%	-5%
COc1cc(C2NC(=O)C(C#N)=C(S)N2c2ccc(C)cc2)ccc1OC(C)C (centres undefined)	25µM*	-2%	-102%	8%	1%	8%
CCOc1ccc(-n2nc(CO)c(C(=O)NCc3ccccn3)n2)cc1	·	·	·	-5%	0%	?
O=C(c1ccco1)N(Cc1ccccc1)c1cccc([N+](=O)[O-])c1	·	?	20µM*	-13%	5%	-2%
Cc1cc(/C=c2\sc3nc4ccccc4n3c2=O)c(C)n1-c1ccc(C(=O)O)cc1	·	-26%	?	-4%	-3%	?
COc1ccc(NC(=S)N/N=C2\CC(C)(C)Oc3ccc(O)cc32)cc1	-15%	?	?	28µM*[quencher]	-4%	?
C=CCSc1nnc(-c2ccc(Cl)cc2Cl)o1	11µM*	2%	-13%	-15%	-2%	-14%
Cc1ccc(-c2onc3ccc(C4(C)OCCO4)cc23)cc1	-16%	2%	9%	-6%	-5%	-2%
COc1cccc2cc(/C(C)=N/Nc3nc(-c4cc(C)ccc4C)cs3)c(=O)oc12	32µM*	0%	?	?	8%	?
c1ccc(-c2nc(-c3cccc4ccccc34)c(NC3CCCCC3)o2)cc1	-18%	-17%	1%	-1%	-4%	-6%
